In all, about 18,000 sequences were measured (“TetR repression strength (sort-seq, GFP reporter)”: median about 0.23, highest 2% from about 0.68 on). This excerpt belongs to a sample that is enriched for the highest values.

We go through 130 sequences from a collection of fitness landscapes (doi:10.1038/s41467-024-54723-y).

This assay deals with TetR (class B, Tn10) (UniProt P04483). The experiment in a line: TetR repression strength (sort-seq, GFP reporter) (relative to tetO2 = 1); higher = stronger repression. Conditions: E. coli. Summed up: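 Escherichia coli SIG10-MAX cells carried a low-copy plasmid library in which eight operator positions were randomized between a constitutive promoter and sfGFP, and TetR was expressed constitutively. After 5 h of growth at 37 °C in LB with 50 µg/mL chloramphenicol, 10^6 cells were FACS-sorted into 13 fluorescence bins, and each bin was Illumina-sequenced. Repression strength was the top bin index plus one minus the read-weighted mean bin, divided by the value for the unaltered operator. Across three independent transformations, only library members with ≥30 reads in every replicate and a CV ≤0.5 were averaged.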
TetR (class B, Tn10), sequence (P04483 whole entry): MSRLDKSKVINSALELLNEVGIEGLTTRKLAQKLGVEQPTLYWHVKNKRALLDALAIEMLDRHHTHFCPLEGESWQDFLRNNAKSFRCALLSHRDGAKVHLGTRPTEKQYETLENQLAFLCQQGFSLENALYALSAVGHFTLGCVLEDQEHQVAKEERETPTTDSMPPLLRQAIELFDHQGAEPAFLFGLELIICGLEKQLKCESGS
Consider TCCCCATTAGTCGCGGAGA, for which the TetR repression strength came to 0.241.

Sequence TCCCCTTAAGTTAATGAGA came in with a TetR repression strength of 0.515.

Take TCCCCTGAAGTGGCAGAGA: the TetR repression strength came out at 0.204.

As to TCCCTCATAGTATGTGAGA, the TetR repression strength was found to be 0.257.

TCCCACTAAGTTATAGAGA registered a TetR repression strength of 0.672.

Take TCCCTAGGAGTAGGAGAGA: the TetR repression strength was found to be 0.268.

For the sequence TCCCGGATAGTCTTTGAGA, the TetR repression strength was determined as 0.125.

Regarding TCCCTGCAAGTTGATGAGA, the TetR repression strength came to 0.246.

Sequence TCCCGTTGAGTATTTGAGA returned a TetR repression strength of 0.329.

For TCCCTATAAGTGGCCGAGA, the TetR repression strength is 0.719.

The sequence TCCCGGGCAGTCTGGGAGA returned a TetR repression strength of 1.2.

TCCCAATCAGTGAATGAGA came in with a TetR repression strength of 0.603.

TCCCACTCAGTGCATGAGA yielded a TetR repression strength of 0.218.

TCCCTGCGAGTGATAGAGA showed a TetR repression strength of 0.618.

In turn, TCCCTAAGAGTAAACGAGA returned a TetR repression strength of 0.446.

For the sequence TCCCCTCCAGTTCTGGAGA, the TetR repression strength worked out at 0.342.

In turn, TCCCGCGGAGTCCTCGAGA had a TetR repression strength of 0.294.

With TCCCATTCAGTTATAGAGA, the TetR repression strength was 0.596.

With TCCCGTAAAGTGGTGGAGA, the TetR repression strength turned out to be 0.228.

For TCCCGGTGAGTGAACGAGA, the TetR repression strength amounted to 0.819.

Consider TCCCTTCTAGTTGTTGAGA, for which the TetR repression strength was 0.216.

In the case of TCCCGGGCAGTCCGCGAGA, the TetR repression strength was 0.163.

TCCCTCCCAGTGTCGGAGA came in with a TetR repression strength of 0.295.

Sequence TCCCCCCAAGTCGGCGAGA displayed a TetR repression strength of 0.00669.

In turn, TCCCTTTTAGTGGTGGAGA displayed a TetR repression strength of 0.212.

For TCCCGAGCAGTAACAGAGA, the TetR repression strength amounted to 0.752.

As for TCCCGTTCAGTAGGCGAGA, the TetR repression strength worked out at 0.261.

In the case of TCCCGTGCAGTCGTGGAGA, the TetR repression strength turned out to be 1.

As to TCCCCGAAAGTGGCCGAGA, the TetR repression strength is 0.0544.

On to TCCCTTTCAGTTTCGGAGA, for which the TetR repression strength was determined as 0.422.

The sequence TCCCTCAGAGTGATAGAGA yielded a TetR repression strength of 0.342.

In the case of TCCCCATCAGTGGTAGAGA, the TetR repression strength stood at 0.417.

Consider TCCCTCTCAGTTACTGAGA, for which the TetR repression strength amounted to 0.703.

The sequence TCCCCATCAGTTCCGGAGA had a TetR repression strength of 0.207.

TCCCTATCAGTGATCGAGA came in with a TetR repression strength of 0.868.

In turn, TCCCTATTAGTAATTGAGA showed a TetR repression strength of 0.416.

Turning to TCCCATCCAGTGCTTGAGA, the TetR repression strength was determined as 0.267.

As to TCCCGCGTAGTAGGAGAGA, the TetR repression strength turned out to be 0.691.

TCCCCACTAGTCCGTGAGA came in with a TetR repression strength of 0.279.

Turning to TCCCCTGAAGTCTTCGAGA, the TetR repression strength is 0.

As to TCCCTTTTAGTGCATGAGA, the TetR repression strength was 0.711.

In turn, TCCCGAGGAGTGCCAGAGA registered a TetR repression strength of 0.547.

For TCCCCGGAAGTAGGCGAGA, the TetR repression strength came out at 0.186.

TCCCGCTCAGTTGGGGAGA yielded a TetR repression strength of 0.186.

TCCCGGCCAGTCTGCGAGA gave a TetR repression strength of 0.967.

TCCCGAGTAGTAACGGAGA had a TetR repression strength of 0.461.

The sequence TCCCCTAGAGTGGTAGAGA displayed a TetR repression strength of 0.634.

The sequence TCCCGGAAAGTAGCAGAGA had a TetR repression strength of 0.0718.

Sequence TCCCATTTAGTCGCGGAGA gave a TetR repression strength of 0.755.

In turn, TCCCGCGTAGTGTACGAGA yielded a TetR repression strength of 0.108.

Sequence TCCCGGACAGTCCGTGAGA showed a TetR repression strength of 0.196.

With TCCCTTGAAGTCAGTGAGA, the TetR repression strength was 0.236.

For the sequence TCCCGATCAGTGACCGAGA, the TetR repression strength was 0.715.

In the case of TCCCAGATAGTCGAAGAGA, the TetR repression strength came to 0.115.

Regarding TCCCTATCAGTCCCAGAGA, the TetR repression strength was 1.18.

Sequence TCCCAGGCAGTCGGCGAGA yielded a TetR repression strength of 0.25.

With TCCCGAGAAGTGCCAGAGA, the TetR repression strength was 0.312.

Sequence TCCCGTAAAGTTCCGGAGA registered a TetR repression strength of 0.38.

With TCCCTGTTAGTGCTCGAGA, the TetR repression strength is 1.15.

For the sequence TCCCGGACAGTCATCGAGA, the TetR repression strength is 0.216.

TCCCGTTCAGTGACAGAGA returned a TetR repression strength of 0.504.

In the case of TCCCTTGAAGTCATTGAGA, the TetR repression strength stood at 1.05.

With TCCCGTGCAGTGATAGAGA, the TetR repression strength came to 0.647.

On to TCCCTATCAGTGAAGGAGA, for which the TetR repression strength was 0.51.

With TCCCCGAGAGTGTTGGAGA, the TetR repression strength stood at 0.156.

TCCCCAGCAGTGATAGAGA had a TetR repression strength of 0.186.

TCCCTAACAGTGATAGAGA returned a TetR repression strength of 0.816.

Turning to TCCCAGTTAGTGGGTGAGA, the TetR repression strength is 0.172.

TCCCGTGCAGTGACCGAGA: the TetR repression strength was 0.709.

TCCCTATGAGTGGTGGAGA: the TetR repression strength worked out at 0.119.

The sequence TCCCGAGCAGTGGCAGAGA gave a TetR repression strength of 0.286.

With TCCCGGTTAGTCGTTGAGA, the TetR repression strength was 0.225.

Regarding TCCCACCGAGTGAGAGAGA, the TetR repression strength was 0.43.

On to TCCCTCGAAGTGATCGAGA, for which the TetR repression strength was 0.343.

Consider TCCCGCAAAGTGAATGAGA, for which the TetR repression strength turned out to be 0.207.

As for TCCCTCGGAGTGTGCGAGA, the TetR repression strength amounted to 0.09.

Consider TCCCCTTGAGTGTTTGAGA, for which the TetR repression strength came to 0.302.

TCCCACGGAGTCGGCGAGA gave a TetR repression strength of 0.148.

TCCCAGCCAGTCGGGGAGA yielded a TetR repression strength of 0.184.

As to TCCCTTTGAGTTATCGAGA, the TetR repression strength was found to be 0.384.

On to TCCCTGTTAGTGCGGGAGA, for which the TetR repression strength came to 0.226.

TCCCTGATAGTTGGCGAGA returned a TetR repression strength of 0.317.

As to TCCCTAAAAGTTTGAGAGA, the TetR repression strength amounted to 0.334.

For TCCCGGTGAGTATGCGAGA, the TetR repression strength worked out at 1.15.

TCCCTTCCAGTTCTTGAGA: the TetR repression strength turned out to be 0.472.

Consider TCCCGTGTAGTTGGAGAGA, for which the TetR repression strength is 0.191.

TCCCGATAAGTAGCGGAGA came in with a TetR repression strength of 0.234.

TCCCTGTCAGTGCCAGAGA registered a TetR repression strength of 0.324.

Sequence TCCCATATAGTTAGCGAGA showed a TetR repression strength of 0.247.

TCCCGCCGAGTAGTCGAGA yielded a TetR repression strength of 0.18.

TCCCGGGTAGTCGGTGAGA registered a TetR repression strength of 0.237.

TCCCCGGAAGTTACGGAGA: the TetR repression strength is 0.343.

Sequence TCCCCACAAGTATCCGAGA yielded a TetR repression strength of 0.296.

In the case of TCCCACTCAGTGATAGAGA, the TetR repression strength turned out to be 0.701.

On to TCCCGTTCAGTTGCTGAGA, for which the TetR repression strength was determined as 0.512.

In turn, TCCCTATGAGTGCTAGAGA returned a TetR repression strength of 0.452.

Regarding TCCCGCAGAGTTGGCGAGA, the TetR repression strength is 0.186.

TCCCGGTCAGTTCCTGAGA: the TetR repression strength was 0.26.

TCCCTTTGAGTCTTTGAGA: the TetR repression strength came to 0.181.

TCCCTATAAGTTATAGAGA: the TetR repression strength amounted to 0.651.

On to TCCCTGACAGTTGGCGAGA, for which the TetR repression strength was 0.301.

In turn, TCCCTCTAAGTTGAGGAGA yielded a TetR repression strength of 0.0793.

In turn, TCCCGATGAGTCAGGGAGA came in with a TetR repression strength of 0.174.

For the sequence TCCCAAACAGTGACAGAGA, the TetR repression strength is 0.622.

TCCCGGGCAGTGGGCGAGA: the TetR repression strength is 0.253.

In the case of TCCCTTGTAGTCCGGGAGA, the TetR repression strength was 0.387.

TCCCGCGGAGTGGCGGAGA registered a TetR repression strength of 0.119.

Sequence TCCCTATCAGTGTGAGAGA yielded a TetR repression strength of 0.919.

The sequence TCCCGGATAGTGGGTGAGA registered a TetR repression strength of 0.0875.

TCCCAACGAGTCGACGAGA: the TetR repression strength is 0.696.

The sequence TCCCCGCCAGTTGGCGAGA displayed a TetR repression strength of 0.16.

With TCCCTGTTAGTGGGAGAGA, the TetR repression strength worked out at 0.189.

The sequence TCCCACATAGTCTTTGAGA gave a TetR repression strength of 0.244.

TCCCTTTCAGTCCCAGAGA: the TetR repression strength turned out to be 0.0305.

On to TCCCCATCAGTGATAGAGA, for which the TetR repression strength came out at 0.966.

For TCCCGTAAAGTGTTAGAGA, the TetR repression strength was determined as 0.696.

As for TCCCGTCGAGTTTGAGAGA, the TetR repression strength amounted to 0.274.

With TCCCTACAAGTGGAAGAGA, the TetR repression strength was 1.21.

As to TCCCATTCAGTATCGGAGA, the TetR repression strength stood at 0.159.

TCCCCAGCAGTGATGGAGA showed a TetR repression strength of 0.2.

Consider TCCCAGGCAGTTGAGGAGA, for which the TetR repression strength is 0.216.

TCCCCATCAGTCCTCGAGA yielded a TetR repression strength of 0.327.

The sequence TCCCCAAAAGTAGATGAGA returned a TetR repression strength of 0.081.

TCCCATTGAGTTCGGGAGA displayed a TetR repression strength of 0.851.

Consider TCCCTTTCAGTATGGGAGA, for which the TetR repression strength was 0.422.

On to TCCCCAGTAGTGGGGGAGA, for which the TetR repression strength came out at 0.14.

TCCCGTGGAGTGTCCGAGA yielded a TetR repression strength of 0.821.

Consider TCCCCACTAGTAAAAGAGA, for which the TetR repression strength came to 0.303.

With TCCCAATAAGTACGCGAGA, the TetR repression strength turned out to be 0.348.

Regarding TCCCGTGCAGTGATTGAGA, the TetR repression strength amounted to 0.165.
